Assay outcomes (PubChem)
Hits are enriched below; roughly 2.5% of the tested compounds scored in any of these assays.
TMEM16A inh = TMEM16A chloride channel inhibitors, primary screen, cell-based, HTS; Anoctamin-1 (Mus musculus), Q8BHY3; HEK293 TMEM16A/YFP iodide influx fluorescence, ionomycin; normalized B-score (activity score, 25-100; higher = stronger inhibition) at 10 µM; actives 1.2% (n = 310,000);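 active = ratio plate-corrected score three or more library SD toward inhibition, starting fluorescence score within five deviations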;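 also: score derived from kinetic fluorescence span divided by baseline fluorescence per well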
Target sequence (Q8BHY3 whole entry, looked up): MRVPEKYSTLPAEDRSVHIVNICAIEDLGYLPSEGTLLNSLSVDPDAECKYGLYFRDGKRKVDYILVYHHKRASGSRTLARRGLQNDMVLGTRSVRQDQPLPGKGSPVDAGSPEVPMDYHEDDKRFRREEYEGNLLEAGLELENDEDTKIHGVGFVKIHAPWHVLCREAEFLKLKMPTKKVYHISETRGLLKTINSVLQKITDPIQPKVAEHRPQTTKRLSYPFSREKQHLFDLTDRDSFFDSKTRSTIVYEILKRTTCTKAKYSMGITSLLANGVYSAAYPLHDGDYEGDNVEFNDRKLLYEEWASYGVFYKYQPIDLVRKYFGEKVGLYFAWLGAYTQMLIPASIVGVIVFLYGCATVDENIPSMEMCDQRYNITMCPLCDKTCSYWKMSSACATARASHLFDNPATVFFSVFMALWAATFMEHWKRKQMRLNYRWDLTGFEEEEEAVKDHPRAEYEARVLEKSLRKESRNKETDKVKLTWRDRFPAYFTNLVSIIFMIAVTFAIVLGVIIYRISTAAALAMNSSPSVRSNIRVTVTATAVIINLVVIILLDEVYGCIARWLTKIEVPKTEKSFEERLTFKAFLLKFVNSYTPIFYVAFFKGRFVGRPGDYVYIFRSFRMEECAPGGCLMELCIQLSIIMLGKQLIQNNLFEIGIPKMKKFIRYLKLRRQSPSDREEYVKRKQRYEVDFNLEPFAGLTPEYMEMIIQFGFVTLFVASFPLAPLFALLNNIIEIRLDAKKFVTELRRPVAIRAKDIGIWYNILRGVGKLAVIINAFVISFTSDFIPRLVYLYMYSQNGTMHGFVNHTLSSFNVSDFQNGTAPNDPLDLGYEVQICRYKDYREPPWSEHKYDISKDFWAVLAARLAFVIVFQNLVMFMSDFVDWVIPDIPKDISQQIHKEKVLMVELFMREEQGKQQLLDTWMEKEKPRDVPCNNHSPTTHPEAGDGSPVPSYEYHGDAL
697 NFkB inh = inhibitors of PMA/ionomycin-induced NF-kB reporter, 697 cells, primary screen, B-cell NF-kB inhibitor project, cell-based, luminescence, uHTS; 697 B-cell NF-kB luciferase reporter, 16 h; actives 0.33% (n = 330,000); inhibition, % at 4 µM; in the data active = inhibition above about 35%
aSyn 5UTR inh = MLPCN primary screen, SNCA 5' untranslated region; inhibition, % (tested at 7.5 µM); alpha-synuclein 5'UTR reporter, inhibitor activity; actives 0.82% (n = 300,000); AID 1813, 2009; in the data active = inhibition above about 60%; inconclusive = no clear call, values can overlap the other calls;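 also: H4 neuroglioblastoma cells stably carrying SNCA 5'UTR luciferase fusion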
KLF5 inh = KLF5 expression inhibitors, primary screen, DLD-1 cells, luminescence; DLD-1 KLF5 promoter-luciferase reporter; inhibition, % at 5 µM; actives 0.23% (n = 290,000);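 active = inhibition above a per-plate limit of that plate's mean compound inhibition plus 3 SD, cut at about 60% in these data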;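 also: higher means less KLF5 promoter-driven luciferase light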
ANO1 activ = TMEM16A chloride channel activators or potentiators, primary screen, cell-based, HTS. Anoctamin-1 (Mus musculus), Q8BHY3. HEK293 TMEM16A/YFP-H148Q/I152L, iodide quench fluorescence; stronger effect = lower value. B-score at 10 µM. actives 0.3% (n = 340,000). AID 623877, 2012;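 active = fluorescence-ratio B-score plate-corrected deviation score at least 3 library SD below zero, with starting fluorescence score within 5 deviations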;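 also: channel opened by trigger with iodide after compound preincubation; score built on the fluorescence ratio of max minus min over baseline; more negative score means more quench and so TMEM16A activation or potentiation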
Jurkat NFkB inh = inhibitors of induced NF-kB luciferase reporter, primary screen, TCR NF-kB activation inhibitor project, cell-based, luminescence, uHTS | Jurkat, PMA/ionomycin-induced NF-kB luciferase reporter | inhibition, % at 4 µM | AID 435003, 2010 | actives 0.53% (n = 330,000); in the data active = inhibition above about 50%
697 NFkB conf = PMA/ionomycin-induced NF-kB reporter inhibitors, 697 retest, confirmation, B-cell NF-kB inhibitor project, cell-based, luminescence, single concentration. AID 449746, 2010. inhibition, % at 4 µM. 697 B-cell NF-kB luciferase, 16 h. actives 35% (n = 2,000). shares compounds with 697 NFkB inh; in the data active = inhibition mostly above about 28%, no sharp cut-off; inactive = mostly below about 22%
Numbers stand for hits; . = inactive; ? = inconclusive; / = no result shown.

SMILES	TMEM16A inh	697 NFkB inh	aSyn 5UTR inh	KLF5 inh	ANO1 activ	Jurkat NFkB inh	697 NFkB conf
C/C(=N\NC(=O)c1nnn(-c2nonc2N)c1CSc1ccc(Cl)cc1)c1ccco1	.	.	.	.	.	.	/
Cc1ccc(C)c(NC(=O)CSc2nnc(-c3cc(C)[nH]n3)n2N)c1	.	.	.	.	.	.	/
C/C(CC(=O)Nc1ccc(N(C)C)cc1)=N\NC(=O)c1ccc(C(C)(C)C)cc1	.	.	.	.	.	.	/
CC(C)Oc1ccccc1-c1cc(C(=O)N/N=C/c2cccnc2)c2ccccc2n1	.	.	.	.	.	.	/
N#Cc1c(/N=C/c2cccs2)sc2c1CCCCC2	.	.	.	.	.	.	.
CCOc1ccccc1/C=N/Nc1ccnc(=O)[nH]1	.	.	.	.	.	.	/
CC1CCN(S(=O)(=O)c2cnc(Cl)c(Br)c2)CC1	.	38.0	.	.	.	.	.
CC1=CC(C)(C)Nc2ccc(OC(=O)CCN3C(=O)c4ccccc4C3=O)cc21	.	41.3	.	.	.	.	.
CCOC(=O)C1=C(COC(=O)[C@@H](NC(=O)c2cccc(C)c2)C(C)C)NC(=O)NC1C (some centres not stated)	/	.	/	/	.	.	/
CCOC(=O)Cc1csc(NC(=O)CSc2nc(=O)[nH]c3c2CCC3)n1	.	.	.	/	.	.	/
O=C(Nc1ccccc1O)c1ccc(C(=O)c2ccccc2)o1	.	.	.	.	.	.	/
CCCC(=O)N(Cc1cc(=O)[nH]c2ccccc12)c1ccccc1C	.	.	.	.	.	.	/
CN1CCN(c2ccc(NC(=O)CSc3nnnn3-c3ccccc3Cl)cc2)CC1	.	.	.	.	.	.	/
Cc1ccc(S(=O)(=O)c2nc(-c3cccs3)oc2N2CCC(C(N)=O)CC2)cc1	/	.	/	/	.	.	/
Cc1ccc(Sc2cc(NCCCO)c([N+](=O)[O-])c3nonc23)cc1	.	45.5	.	.	.	.	43.5
O=C(CCN1C(=O)/C(=C\c2cccs2)SC1=S)NC1=NCCS1	.	.	.	.	.	.	/
COc1cc(-c2nc3ccccn3c2NCC2CCCO2)ccc1O (configuration not stated)	.	36	.	.	.	.	.
O=C(CCCN1C(=O)/C(=C/c2ccccc2Cl)SC1=S)NNC(=O)c1ccccc1	.	40	62	.	.	.	42
CSc1nc(N)nc2c1ncn2CC(=O)N[C@H](CO)Cc1c[nH]c2ccccc12	/	.	/	/	.	.	/
C=C(C)CN(CC)c1nc(N)c2c(N)nc3c(c2c1C#N)CC(=O)N3C12CC3CC(CC(C3)C1)C2	.	.	.	.	.	.	/
Cc1cc(Cl)ccc1OCC(=O)NNC(=O)CCOc1ccccc1	/	.	/	/	.	.	/
Cc1c(CCC(=O)N2CCC(C(=O)O)(c3ccccc3)CC2)c(=O)oc2cc3oc4c(c3cc12)CCCC4	.	53	67	.	.	.	37
CCOC(=O)CNC(=O)CSc1nnc(NC(=O)c2ccc(C)cc2)s1	.	42.6	73.9	.	.	.	33.1
O=C(/C=C/c1ccc(O)c(O)c1)OC(Cc1ccc(O)c(O)c1)C(=O)O (configuration not stated)	.	.	.	.	.	.	/
CC(C)c1cccc(-c2ccc3c(c2)S(=O)(=O)c2cccc(C(=O)NCc4ccccc4Cl)c2C3=O)c1	/	.	/	/	.	.	/
SMILES	TMEM16A inh	697 NFkB inh	aSyn 5UTR inh	KLF5 inh	ANO1 activ	Jurkat NFkB inh	697 NFkB conf
O=C(Nc1ccc(NS(=O)(=O)c2ccccc2)cc1)c1ccc(Cl)cc1	.	.	.	.	.	.	/
O=C(CSCCO)Nc1ccc(C23CC4CC(CC(C4)C2)C3)cc1	.	56.7	.	.	.	.	65.5
COc1cc(-c2nc3n(n2)C(c2ccc(F)cc2)C2=C(CCCC2=O)N3)cc(OC)c1OC (configuration not stated)	.	37	.	.	.	.	33
Cc1cc2ncn(/N=C/c3ccc([N+](=O)[O-])s3)c2cc1C	.	/	.	.	.	/	/
CC(C)(C)OC(=O)COc1cc(O)c2c(=O)cc(-c3ccccc3)oc2c1	.	.	.	.	.	.	/
O=C(COc1ccc(Br)cc1Br)NC1CCCC1	.	.	.	.	.	.	/
COc1ccc(S(=O)(=O)N2CCN(C(=O)c3sccc3-c3ccccc3)CC2)cc1	.	.	.	/	.	.	/
O=C(c1ccc2nc[nH]c2c1)N1CCN(c2cccc(C(F)(F)F)c2)CC1	.	.	.	.	.	.	/
CCc1ccc(/C=C2\SC(=S)N(CCC(=O)NC3=NCCS3)C2=O)cc1	.	71	89	.	/	.	38
COc1cc(NC(=S)NC(=O)c2ccc(C(C)(C)C)cc2)ccc1NC(=O)c1cccs1	.	.	.	.	.	.	.
COc1ccc(S(=O)(=O)N2CCCCCC2)cc1NC(=O)c1ccccc1F	/	.	/	/	.	.	/
Cc1cc(C)cc(C(=O)Nc2nc3ccccc3[nH]2)c1	.	.	.	.	.	.	/
COc1ccc(N/C=C/C(=O)c2ccccc2)cc1	.	.	.	.	.	.	.
O=C(CNC(=O)c1cccc(OC(F)F)c1)OCC(=O)c1ccccc1	.	35.0	.	.	.	.	.
CCCCc1ccc(S(=O)(=O)Nc2nnc(C)s2)cc1	.	.	.	.	.	.	/
Cc1c(Cc2ccccc2)c(=O)oc2c(C)c(OCC(=O)NCC3CCC(C(=O)O)CC3)ccc12 (configuration not stated)	.	39.5	.	.	.	.	.
COc1ccccc1/C=C1/SC(=S)N(CCC(=O)Nc2cccnc2)C1=O	.	35	.	.	.	.	28
COc1ccc(OCC(=O)Nc2cc(NC(=O)c3ccco3)ccc2OC)cc1	.	.	.	.	.	.	/
COc1cc2c(cc1OC)CN(c1ncccc1[N+](=O)[O-])CC2	.	.	.	.	.	.	/
O=C(Nc1nc2c(s1)CCCC2)c1cccs1	.	.	/	.	/	.	.
CCC(C)c1ccc(NC(=O)Nc2cnccn2)cc1 (configuration not stated)	.	.	.	.	.	.	/
CC(OC(=O)c1ccc(NC(=O)CC#N)cc1)C(=O)Nc1ccc(Oc2ccccc2)cc1 (configuration not stated)	.	.	.	.	.	.	/
Cc1ccc(NC(=O)C2CCC(CNc3c(N4CCC(C)CC4)c(=O)c3=O)CC2)cc1F (configuration not stated)	.	47.5	?	.	.	.	32.8
